Assay results reported in PubChem BioAssay (EPA / NIEHS).
“And” between values parts separate entries of the source, which are not always exact repeats. Equal values may be shown once. Inconclusive results are not listed. Some structures have more than one record in an assay (separate samples or runs), and their calls can disagree. The source made the active and inactive calls. Rule for the calls, unless noted: active = hit-call score of the fitted dose curve at least 0.9, where 1 is the maximum; inconclusive = response in the unintended direction; inactive = score below 0.9.

Assays:
[1] = ATG_GRE_CIS: Attagene CIS-FACTORIAL HepG2 Assay for human Glucocorticoid Response Elements (GRE) (AID 2282947; active = hit-call score of the fitted dose curve at least 0.9, where 1 is the maximum; inactive = score below 0.9); conditions: HepG2 GRE cis-reporter, Attagene multiplex mRNA; actives raise or lower the signal
In short: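 Cells (HepG2) bearing transfected cis-promoter reporter transcription units were treated with chemical for 24 hours. Reporter mRNA was measured via RT-PCR with capillary electrophoresis, and activity was fitted in both directions relative to DMSO.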

[2] = biological target: Hypoxia-inducible factor 1-alpha (Homo sapiens) (UniProt Q16665); assay: ATG_HIF1a_CIS: Attagene CIS-FACTORIAL HepG2 Assay for human Hypoxia Inducible Factor 1 (HIF1A) (AID 2282951; active = hit-call score of the fitted dose curve at least 0.9, where 1 is the maximum; inactive = score below 0.9); conditions: HepG2 Attagene cis-factorial HIF1a reporter transcription; actives raise or lower the signal
In short: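 Transient MRTU transfection of human HepG2 liver cells, 24 h compound treatment, then total RNA isolation, oligo(dT) reverse transcription, PCR amplification, fluorescent labelling and capillary electrophoresis of reporter fragments. Gain or loss relative to DMSO.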

[3] = biological target: Heat shock factor protein 1 (Homo sapiens) (UniProt Q00613); assay: ATG_HSE_CIS: Attagene CIS-FACTORIAL HepG2 Assay for human Heat Shock Transcription Factor 1 (HSE) (AID 2282953; active = hit-call score of the fitted dose curve at least 0.9, where 1 is the maximum; inactive = score below 0.9); conditions: HepG2 HSE cis-reporter, Attagene RNA transcription; actives raise or lower the signal
In short: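 Cells were transfected with cis-element-driven reporter constructs, dosed for 24 h, then total RNA was reverse-transcribed and reporter cDNA amplified, FAM-labelled and digested with HpaI. Fragments were resolved by capillary electrophoresis; gain or loss was fitted against DMSO.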

[4] = ATG_PBREM_CIS: Attagene CIS-FACTORIAL HepG2 Assay for human Phenobarbital-responsive Enhancer Module (PBREM) (AID 2282955; active = hit-call score of the fitted dose curve at least 0.9, where 1 is the maximum; inactive = score below 0.9); conditions: HepG2 PBREM cis-reporter, Attagene multiplexed transcription; actives raise or lower the signal
In short: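 Endogenous transcription factors in human liver HepG2 cells drive a PBREM cis-element reporter, whose transcript level after 24 h treatment is quantified by RT-PCR with capillary electrophoresis; activity fitted in both directions against DMSO.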

[5] = ATG_RORE_CIS: Attagene CIS-FACTORIAL HepG2 Assay for human RAR-related Orphan Receptor Element (RORE) (AID 2282959; active = hit-call score of the fitted dose curve at least 0.9, where 1 is the maximum; inactive = score below 0.9); conditions: HepG2 Attagene cis-factorial RORE reporter, mRNA; actives raise or lower the signal
In short: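 Transient MRTU transfection of human HepG2 liver cells (FuGene 6); 24 h compound exposure; TriZol RNA, oligo(dT) RT, PCR, FAM labeling, HpaI cut, CE fragment analysis. DMSO = negative control/baseline.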

[6] = biological target: Hepatocyte nuclear factor 4-alpha (Homo sapiens) (UniProt P41235); assay: ATG_HNF4a_TRANS: Attagene TRANS-FACTORIAL HepG2 Assay for human Hepatocyte Nuclear Factor 4 alpha (HNF4a) (AID 2282982); conditions: HepG2 HNF4a transactivation reporter, mRNA readout
In short: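 In this trans-factorial format, a chimeric HNF4a-GAL4 fusion drives a GAL4-UAS reporter in transfected HepG2 liver cells. After 24 h treatment, reporter mRNA induction is measured by RT-PCR with capillary electrophoresis, relative to DMSO.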

[7] = ATG_M_06_TRANS: Attagene TRANS-FACTORIAL HepG2 Assay for M06 Transcription Factor (Internal Marker) (AID 2282983); conditions: HepG2 Attagene TRANS M06 internal marker reporter
In short: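 Background control endpoint: reporter mRNA from transiently transfected HepG2 after 24 h dosing, detected by RT-PCR with capillary electrophoresis fluorescence. Analysed for gain versus DMSO.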

[8] = ATG_NRF2_ARE_CIS: Attagene CIS-FACTORIAL HepG2 Assay for human Nuclear Factor Erythroid 2 Related Factor 2 (NFR2) response to Antioxidant Response Elements (ARE) (AID 2282992; active = hit-call score of the fitted dose curve at least 0.9, where 1 is the maximum; inactive = score below 0.9); conditions: HepG2 Attagene ARE/NRF2 reporter, transcription factor activity; actives raise or lower the signal
In short: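 Using transiently transfected HepG2 cells exposed for 24 h, reporter mRNA levels were determined by RT-PCR with fluorescent primer extension and capillary electrophoresis, analysed for gain or loss of signal against DMSO.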

[9] = biological target: Peroxisome proliferator-activated receptor gamma (Homo sapiens) (UniProt P37231); assay: ATG_PPARg_TRANS: Attagene TRANS-FACTORIAL HepG2 Assay for human Peroxisome Proliferator-activated Receptor-gamma (PPARg) (AID 2283007)
In short: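 Transient transfection of HepG2 with GAL4-UAS-driven reporter units; chemical dosing 24 h; total RNA → oligo(dT) RT → PCR with reporter primers → 6-FAM primer extension → HpaI digest 2 h 37 C → capillary electrophoresis. Positive direction vs DMSO.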

[10] = biological target: Retinoic acid receptor RXR-alpha (Homo sapiens) (UniProt P19793); assay: ATG_RXRa_TRANS: Attagene TRANS-FACTORIAL HepG2 Assay for human Retinoid X Receptor alpha (RXRa) (AID 2283012)
In short: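 Measures exogenous chimeric NR-GAL4 activity in transfected HepG2 liver cells after 24 h of dosing. Induced reporter mRNA was detected by RT-PCR with capillary electrophoresis, and gain of signal was analysed against DMSO.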

[11] = biological target: human Thyroid Receptor alpha (THRa1), THRA (gene 7067) (UniProt P10827); assay: ATG_THRa1_TRANS: Attagene TRANS-FACTORIAL HepG2 Assay for human Thyroid Receptor alpha (THRa1) (AID 2283014)
In short: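 Reporter transcript induction, read by capillary electrophoresis of 6-FAM-labelled RT-PCR products, reflects activity of a transfected THRa1-Gal4 fusion in HepG2 liver cells. Cells were dosed for 24 h; activity was fitted in the positive direction against DMSO.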

[12] = biological target: Cellular tumor antigen p53 (Homo sapiens) (UniProt P04637); assay: TOX21_p53_BLA_p2_ratio: Tox21 HCT-116 p53 Agonism Beta-lactamase Assay, Ratio, Phase 2 (AID 2283592)
In short: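 Plated HCT116 p53-bla cells (4000/well) received compound after 5 h, then 16 h at 37C/5% CO2. CCF4-AM added, 2 h RT. Ratio of 460 to 530 nm emission taken as the p53 reporter signal.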

[13] = biological target: Cellular tumor antigen p53 (Homo sapiens) (UniProt P04637); assay: TOX21_p53_BLA_p3_ratio: Tox21 HCT-116 p53 Agonism Beta-lactamase Assay, Ratio, Phase 3 (AID 2283596)
In short: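 Cells were seeded at 4000/well, rested 5 h at 37C, then dosed with DMSO compound solutions (217-fold dilution) for 16 h. CCF4-AM substrate was loaded for 2 h at room temperature, and the 460/530 nm emission ratio was fitted for gain of signal versus DMSO.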

[14] = biological target: Cellular tumor antigen p53 (Homo sapiens) (UniProt P04637); assay: TOX21_p53_BLA_p5_ratio: Tox21 HCT-116 p53 Agonism Beta-lactamase Assay, Ratio, Phase 5 (AID 2283599)
In short: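 HCT-116 cells carrying a p53-inducible beta-lactamase reporter were seeded at 4000 cells/well and dosed after 5 h with compound in DMSO (217-fold dilution). After 16 h at 37C, CCF4-AM substrate was added for 2 h, and the 460/530 nm emission ratio was scored as gain-of-signal versus DMSO.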

[15] = biological target: Cellular tumor antigen p53 (Homo sapiens) (UniProt P04637); assay: TOX21_p53_BLA_p4_ratio: Tox21 HCT-116 p53 Agonism Beta-lactamase Assay, Ratio, Phase 4 (AID 2283601)
In short: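 HCT116 cells carrying an inducible beta-lactamase reporter were plated at 4000 cells/well, rested 5 h, then exposed to compounds in DMSO (217-fold dilution) for 16 h at 37C. CCF4-AM substrate was loaded 2 h at room temperature; 460/530 nm emission ratio scored gain-of-signal versus DMSO.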

[16] = biological target: human Peroxisome Proliferator-activated Receptor alpha (PPARa), PPARA (gene 5465) (UniProt Q07869); assay: ATG_PPARa_TRANS: Attagene TRANS-FACTORIAL HepG2 Assay for human Peroxisome Proliferator-activated Receptor alpha (PPARa) (AID 2283001)
In short: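 Cells (HepG2) are transfected with multiple reporter transcription units, exposed to chemical for 24 h, then total RNA is reverse-transcribed and amplified. Labelled products are quantified by capillary electrophoresis; induction is referenced to DMSO.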

[17] = biological target: Nuclear receptor subfamily 1 group I member 2 (Homo sapiens) (UniProt O75469); assay: ATG_PXR_TRANS: Attagene TRANS-FACTORIAL HepG2 Assay for human Pregnane X Receptor (PXR) (AID 2283008)
In short: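 Multiplexed TRANS reporter panel in HepG2; this component tracks PXR-Gal4-driven reporter mRNA after 24 h dosing, measured by RT-PCR with capillary electrophoresis fluorescence, fitted against DMSO.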

[18] = TOX21_p53_BLA_p5_viability: Viability Assessment in the Tox21 HCT-116 p53 Agonism Beta-lactamase Assay, Phase 5 (AID 2283600)
In short: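 Workflow: seed 4000 cells per well, wait 5 h, add compounds (DMSO, 217-fold dilution), incubate 16 h, load CCF4-AM 2 h, add CellTiter-Glo, read luminescence after 30 min.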

[19] = ATG_M_19_CIS: Attagene CIS-FACTORIAL HepG2 Assay for M19 Transcription Factor (Internal Marker) (AID 2282939; active = hit-call score of the fitted dose curve at least 0.9, where 1 is the maximum; inactive = score below 0.9); conditions: HepG2 Attagene CIS-FACTORIAL M19 internal marker reporter; actives raise or lower the signal
In short: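 Background-control endpoint from a multiplexed HepG2 reporter panel. Cells carrying cis-regulated reporter constructs are treated 24 h, then reporter transcripts are amplified, fluorescently labelled and sized by capillary electrophoresis. DMSO defines baseline.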

[20] = ATG_FoxO_CIS: Attagene CIS-FACTORIAL HepG2 Assay for human Forkhead box O (FoxO) (AID 2282943; active = hit-call score of the fitted dose curve at least 0.9, where 1 is the maximum; inactive = score below 0.9); conditions: HepG2 Attagene cis-reporter, FoxO element, mRNA; actives raise or lower the signal
In short: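 Values reflect reporter mRNA induction or loss in HepG2 cells 24 h post-dosing, fitted bidirectionally with DMSO as negative control and baseline. Detection used RT-PCR and fluorescence capillary electrophoresis.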

Measured: AC50

Sequence of Retinoic acid receptor RXR-alpha (Homo sapiens) (P19793 whole entry, looked up, the tested form may be a part): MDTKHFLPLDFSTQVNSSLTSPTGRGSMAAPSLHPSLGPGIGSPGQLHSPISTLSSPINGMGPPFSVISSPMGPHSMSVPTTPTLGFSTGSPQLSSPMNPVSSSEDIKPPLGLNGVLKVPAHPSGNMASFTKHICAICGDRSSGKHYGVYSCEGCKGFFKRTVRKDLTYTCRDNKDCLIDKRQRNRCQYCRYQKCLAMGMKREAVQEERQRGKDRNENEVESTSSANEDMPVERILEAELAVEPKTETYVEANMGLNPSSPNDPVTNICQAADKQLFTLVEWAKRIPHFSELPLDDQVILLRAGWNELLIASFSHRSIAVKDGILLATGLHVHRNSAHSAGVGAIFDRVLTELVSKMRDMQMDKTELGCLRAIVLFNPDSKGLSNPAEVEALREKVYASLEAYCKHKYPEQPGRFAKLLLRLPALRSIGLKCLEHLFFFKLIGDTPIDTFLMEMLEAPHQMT
Sequence of Hepatocyte nuclear factor 4-alpha (Homo sapiens) (P41235 whole entry, looked up, the tested form may be a part): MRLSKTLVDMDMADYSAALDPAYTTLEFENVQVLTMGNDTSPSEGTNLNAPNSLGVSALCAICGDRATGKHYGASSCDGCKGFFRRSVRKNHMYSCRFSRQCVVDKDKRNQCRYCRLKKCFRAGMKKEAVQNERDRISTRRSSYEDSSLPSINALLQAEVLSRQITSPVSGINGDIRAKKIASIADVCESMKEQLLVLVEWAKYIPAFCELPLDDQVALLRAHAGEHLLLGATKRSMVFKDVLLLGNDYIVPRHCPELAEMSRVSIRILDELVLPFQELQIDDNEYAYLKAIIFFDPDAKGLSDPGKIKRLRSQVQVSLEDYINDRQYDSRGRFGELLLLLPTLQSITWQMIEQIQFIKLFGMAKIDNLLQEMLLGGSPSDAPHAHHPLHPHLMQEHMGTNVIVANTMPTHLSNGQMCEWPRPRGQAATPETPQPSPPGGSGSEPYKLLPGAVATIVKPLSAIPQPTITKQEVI
Sequence of Cellular tumor antigen p53 (Homo sapiens) (P04637 whole entry, looked up): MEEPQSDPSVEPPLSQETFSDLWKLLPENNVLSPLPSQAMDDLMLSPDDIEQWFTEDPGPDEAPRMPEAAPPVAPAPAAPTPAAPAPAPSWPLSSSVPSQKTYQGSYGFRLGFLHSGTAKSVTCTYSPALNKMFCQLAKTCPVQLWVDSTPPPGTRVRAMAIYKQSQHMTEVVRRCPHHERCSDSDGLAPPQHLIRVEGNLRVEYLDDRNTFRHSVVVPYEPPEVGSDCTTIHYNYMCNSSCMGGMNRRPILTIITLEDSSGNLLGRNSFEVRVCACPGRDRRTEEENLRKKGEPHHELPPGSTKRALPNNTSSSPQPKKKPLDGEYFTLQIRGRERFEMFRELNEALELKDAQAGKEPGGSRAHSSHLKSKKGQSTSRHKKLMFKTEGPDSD
Sequence of human Peroxisome Proliferator-activated Receptor alpha (PPARa), PPARA (gene 5465) (Q07869 whole entry, looked up): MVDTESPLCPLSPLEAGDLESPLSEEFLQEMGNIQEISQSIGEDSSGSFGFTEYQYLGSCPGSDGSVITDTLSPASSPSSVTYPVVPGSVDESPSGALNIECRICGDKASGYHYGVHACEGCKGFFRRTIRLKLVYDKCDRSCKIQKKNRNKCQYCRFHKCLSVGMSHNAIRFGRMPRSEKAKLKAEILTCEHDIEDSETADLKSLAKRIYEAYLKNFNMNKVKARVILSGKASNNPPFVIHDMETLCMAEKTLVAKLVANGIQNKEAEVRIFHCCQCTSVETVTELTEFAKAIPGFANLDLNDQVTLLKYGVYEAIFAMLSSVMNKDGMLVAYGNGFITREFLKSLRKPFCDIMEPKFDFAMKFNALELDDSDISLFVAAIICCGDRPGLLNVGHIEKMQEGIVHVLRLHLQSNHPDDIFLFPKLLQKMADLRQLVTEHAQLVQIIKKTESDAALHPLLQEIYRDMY
Sequence of Hypoxia-inducible factor 1-alpha (Homo sapiens) (Q16665 whole entry, looked up, the tested form may be a part): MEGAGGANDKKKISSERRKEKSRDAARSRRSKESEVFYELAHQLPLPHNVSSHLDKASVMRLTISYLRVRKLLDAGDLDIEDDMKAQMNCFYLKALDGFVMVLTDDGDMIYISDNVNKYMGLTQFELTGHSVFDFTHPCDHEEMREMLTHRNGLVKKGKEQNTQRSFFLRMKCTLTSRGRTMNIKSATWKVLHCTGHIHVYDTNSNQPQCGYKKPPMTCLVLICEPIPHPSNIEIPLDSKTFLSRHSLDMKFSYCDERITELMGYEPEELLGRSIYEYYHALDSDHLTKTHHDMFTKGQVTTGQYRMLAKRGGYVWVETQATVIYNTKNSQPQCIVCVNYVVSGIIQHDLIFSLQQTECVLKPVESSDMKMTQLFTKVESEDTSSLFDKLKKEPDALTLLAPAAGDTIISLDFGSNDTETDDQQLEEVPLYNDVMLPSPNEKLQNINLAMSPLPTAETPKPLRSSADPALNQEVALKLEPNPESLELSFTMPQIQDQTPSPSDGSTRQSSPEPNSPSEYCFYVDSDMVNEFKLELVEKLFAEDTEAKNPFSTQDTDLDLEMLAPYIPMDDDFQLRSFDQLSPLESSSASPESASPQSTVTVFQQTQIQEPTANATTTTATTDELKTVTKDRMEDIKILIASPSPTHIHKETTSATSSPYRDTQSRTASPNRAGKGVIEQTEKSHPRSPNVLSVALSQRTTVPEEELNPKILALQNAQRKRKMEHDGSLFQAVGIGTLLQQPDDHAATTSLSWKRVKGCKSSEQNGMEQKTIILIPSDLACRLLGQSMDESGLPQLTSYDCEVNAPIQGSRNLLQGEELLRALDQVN
Sequence of Peroxisome proliferator-activated receptor gamma (Homo sapiens) (P37231 whole entry, looked up, the tested form may be a part): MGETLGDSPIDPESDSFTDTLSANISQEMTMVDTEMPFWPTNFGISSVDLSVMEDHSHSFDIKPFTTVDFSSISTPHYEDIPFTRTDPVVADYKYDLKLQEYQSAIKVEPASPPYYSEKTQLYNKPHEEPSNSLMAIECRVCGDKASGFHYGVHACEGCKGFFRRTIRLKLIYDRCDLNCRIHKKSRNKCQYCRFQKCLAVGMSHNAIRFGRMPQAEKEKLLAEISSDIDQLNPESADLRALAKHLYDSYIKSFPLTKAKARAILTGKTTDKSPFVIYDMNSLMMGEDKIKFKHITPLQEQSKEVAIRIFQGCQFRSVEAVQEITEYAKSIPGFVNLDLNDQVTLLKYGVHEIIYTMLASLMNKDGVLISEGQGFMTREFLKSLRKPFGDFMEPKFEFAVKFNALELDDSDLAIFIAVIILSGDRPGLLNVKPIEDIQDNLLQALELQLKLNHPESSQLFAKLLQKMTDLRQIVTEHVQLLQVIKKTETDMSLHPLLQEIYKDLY
Sequence of Heat shock factor protein 1 (Homo sapiens) (Q00613 whole entry, looked up, the tested form may be a part): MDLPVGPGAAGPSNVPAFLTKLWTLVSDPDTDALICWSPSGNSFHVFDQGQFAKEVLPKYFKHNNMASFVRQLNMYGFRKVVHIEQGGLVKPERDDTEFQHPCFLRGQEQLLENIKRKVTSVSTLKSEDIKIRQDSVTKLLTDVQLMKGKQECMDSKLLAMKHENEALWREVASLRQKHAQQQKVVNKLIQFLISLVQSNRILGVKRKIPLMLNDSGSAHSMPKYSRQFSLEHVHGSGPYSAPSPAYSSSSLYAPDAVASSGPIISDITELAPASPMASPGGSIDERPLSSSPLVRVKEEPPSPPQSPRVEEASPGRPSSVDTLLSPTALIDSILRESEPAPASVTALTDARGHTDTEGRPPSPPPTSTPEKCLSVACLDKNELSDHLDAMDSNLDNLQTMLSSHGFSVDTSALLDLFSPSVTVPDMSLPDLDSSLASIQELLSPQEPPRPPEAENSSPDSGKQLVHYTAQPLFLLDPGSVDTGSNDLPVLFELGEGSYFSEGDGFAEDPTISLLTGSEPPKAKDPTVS
Sequence of Nuclear receptor subfamily 1 group I member 2 (Homo sapiens) (O75469 whole entry, looked up, the tested form may be a part): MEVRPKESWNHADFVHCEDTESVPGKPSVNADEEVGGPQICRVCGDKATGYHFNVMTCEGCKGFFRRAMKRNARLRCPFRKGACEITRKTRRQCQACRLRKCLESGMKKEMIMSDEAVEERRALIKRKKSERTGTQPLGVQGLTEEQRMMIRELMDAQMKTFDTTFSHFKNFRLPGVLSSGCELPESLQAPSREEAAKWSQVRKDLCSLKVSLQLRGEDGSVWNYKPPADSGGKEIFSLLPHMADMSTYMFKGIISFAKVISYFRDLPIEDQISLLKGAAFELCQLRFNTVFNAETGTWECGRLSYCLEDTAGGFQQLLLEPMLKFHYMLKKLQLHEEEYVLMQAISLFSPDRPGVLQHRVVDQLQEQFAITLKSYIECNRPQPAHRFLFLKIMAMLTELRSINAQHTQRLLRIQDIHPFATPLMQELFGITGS
Sequence of human Thyroid Receptor alpha (THRa1), THRA (gene 7067) (P10827 whole entry, looked up, the tested form may be a part): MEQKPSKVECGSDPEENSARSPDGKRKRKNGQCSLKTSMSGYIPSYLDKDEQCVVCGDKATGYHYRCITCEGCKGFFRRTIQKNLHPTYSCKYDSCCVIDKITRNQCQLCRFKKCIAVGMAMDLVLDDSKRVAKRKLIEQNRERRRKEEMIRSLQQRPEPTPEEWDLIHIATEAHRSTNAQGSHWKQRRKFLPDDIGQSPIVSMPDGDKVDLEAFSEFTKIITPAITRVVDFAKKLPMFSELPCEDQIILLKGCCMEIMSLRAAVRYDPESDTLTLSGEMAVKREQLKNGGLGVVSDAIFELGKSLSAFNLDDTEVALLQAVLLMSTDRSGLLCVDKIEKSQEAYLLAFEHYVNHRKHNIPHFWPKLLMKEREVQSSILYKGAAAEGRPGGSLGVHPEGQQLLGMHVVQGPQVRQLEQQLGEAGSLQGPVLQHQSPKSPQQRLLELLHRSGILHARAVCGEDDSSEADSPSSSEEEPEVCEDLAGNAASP

O=C(O)c1cc[c]([Hg][Cl])cc1
active: [8] 11.1 µM | [9] 44.6 µM
inactive: [1] | [2] | [3] | [4] | [5] | [6] | [7] | [10] | [11] | [12] | [13] | [14] | [15]

CCOC(=O)C1OC1(C)c1ccccc1 (centres undefined)
active: [9] 100 µM
inactive: [1] | [2] | [3] | [4] | [16] | [17] | [10] | [12] | [13] | [14] | [18] | [15]

CC(O)CN(CC(C)O)CC(C)O (centres undefined)
inactive: [19] | [20] | [1] | [2] | [3] | [4] | [5] | [8] | [16] | [11] | [12] | [13] | [14] | [18] | [15]

O=C1C(Cl)=C(Cl)C(=O)C(Cl)=C1Cl
inactive: [19] | [1] | [4] | [5] | [6] | [7] | [16] | [9] | [17] | [10] | [11] | [12] | [13]
active: [3] 89.5 µM | [8] 48.7 µM | [12] 13.7 µM | [13] 4.93 µM | [14] 15.4 µM and 34.8 µM | [18] 57.6 µM and 56.4 µM

C=C(Cl)Cl
inactive: [20] | [1] | [2] | [4] | [5] | [6] | [7] | [8] | [9] | [17] | [18] | [15]
